Among the data in ChEMBL document CHEMBL1157539, “Thousands of chemical starting points for antimalarial lead identification” (Nature, 2010) are Inhibition values, retold here.

Several values for one entry are separate records, joined by “and”; a condition that tells them apart may be missing. Equal values may be shown once.

Common to all, as to assay type: functional
In test [1] the test system is Plasmodium falciparum. As to the kind of experiment: GSK_TCMDC: Inhibition of Plasmodium falciparum 3D7 in whole red blood cells, using parasite LDH activity as an index of growth. Test compounds present at 2uM.
Test [2] relates to Plasmodium falciparum. As to the kind of experiment: GSK_TCMDC: Inhibition of Plasmodium falciparum Dd2 in whole red blood cells, using parasite LDH activity as an index of growth. Test compounds present at 2uM.
Test [3] relates to HepG2. As to the kind of experiment: GSK_TCMDC: Percent inhibition of human HepG2 cell line. Test compounds present at 10uM.

Turning to `COC(=O)c1ccc(CC(C)NCC(O)c2cccc(C(F)(F)F)c2)cc1F.Cl` (stereo not given), the Inhibition in test [1] came out at 82%; in test [2] it was 47%; in test [3], 1%.

With `O=C(NC1CCN(CCc2c[nH]c3ccc(F)cc23)CC1)c1ncc(-c2ccccc2)[nH]1.O=C(O)C(F)(F)F`, the results for the Inhibition in test [1], in test [2] and in test [3] were 100%, 69% and 0%, respectively.

On to `COc1ccc2[nH]cc(C3=CCN(Cc4ccccc4)CC3)c2c1`, for which the Inhibition in test [1] was found to be 90%; in test [2] it was 84%; in test [3] it was 51%.

Regarding `CCCCOC(C(=O)OCC1CCCN1C)(c1ccccc1)c1ccccc1` (stereo not given), the Inhibition in test [1] is on record as 100%; in test [2], 2%; in test [3], 3%.

In the case of `CCc1ccc(CN2CCC(CN(C(=O)c3ccccc3)c3ccc(Cl)cc3)CC2)cc1`, the Inhibition was 96% in test [1], 95% in test [2] and 12% in test [3].

`O=C(/C=C/c1ccc(Cl)c(Cl)c1)NC1CCC(N2CCC(c3c[nH]c4ccc(O)cc34)CC2)CC1` (stereo not given): the Inhibition in test [1] stood at 97%; in test [2], 16%; in test [3] it was 10%.

On to `O=[N+]([O-])c1ccc(Oc2c(Cl)cc(S(=O)(=O)NC3CCC(CN4CCC(c5c[nH]c6ccccc56)CC4)CC3)cc2Cl)c(Cl)c1` (stereo not given), for which the Inhibition in test [1] was found to be 100%; in test [2] it was 64%; in test [3], 30%.

Take `Br.CC(Cc1ccc(SC(C)(C)C)cc1)NCC(O)c1cccc(Cl)c1` (stereo not given): the figures for the Inhibition in test [1], in test [2] and in test [3] were 99%, 99% and 14%, respectively.

Turning to `O=C(Nc1cc(C(F)(F)F)cc(C(F)(F)F)c1)N1CCC(CN2CCC(c3c[nH]c4ccccc34)CC2)CC1`, the Inhibition in test [1] was found to be 100%; in test [2], 99%; in test [3] it was 42%.

`COc1ccc(-c2ccccc2)cc1NC(=S)NC1CCC(CN2CCC(c3c[nH]c4ccccc34)CC2)CC1` (stereo not given): the Inhibition was 100% in test [1]; 98% and 95% in test [2]; 27% and 51% in test [3].

Consider `Cc1ccc(C2(O)CC3CCC(C2)N3C)cc1` (stereo not given), for which the Inhibition in test [1] was 92%; in test [2], 16%; in test [3] it was 0%.

On to `COC(=O)c1ccc(CC(C)NCC(O)c2ccc3ccc4ccccc4c3c2)cc1.O=C(O)/C=C/C(=O)O` (stereo not given), for which the figures for the Inhibition in test [1], in test [2] and in test [3] were 100%, 97% and 21%, respectively.

For `Cc1ccc(C)c(N2CCN(Cc3ccccc3O)CC2)c1`, the Inhibition in test [1] was 100%; in test [2], 90%; in test [3], 11%.

Take `Cc1c(C)c2c(c(C)c1O)CC[C@](C)(C(=O)N1CCC(CN3CCC(c4c[nH]c5ccccc45)CC3)CC1)O2`: the Inhibition worked out at 100% in test [1], 98% in test [2] and 29% in test [3].

As for `O=C(NC1CCC(CN2CCC(c3c[nH]c4ccccc34)CC2)CC1)[C@H]1Cc2ccccc2CN1` (stereo not given in full), the Inhibition in test [1] came to 89%; in test [2], 35%; in test [3], 29%.

Regarding `Cc1nc2ccccc2n1C1CC2CCC(C1)N2Cc1nccn1-c1ccccc1.O=C(O)C(F)(F)F` (stereo not given), the Inhibition in test [1] came to 94%; in test [2], 96%; in test [3] it was 0%.

Consider `COc1cc(NC(=O)c2nn(CCCN3CCC4(CC3)C(=O)NCN4c3ccccc3)cc2-c2ccc(Cl)c(Cl)c2)cc(OC)c1OC`, for which the Inhibition in test [1] worked out at 97%; in test [2], 75%; in test [3], 0%.

On to `COc1cccc(C(=O)C2CC2CN2CC=C(c3c[nH]c4cccc(Br)c34)CC2)c1` (stereo not given), for which the figures for the Inhibition in test [1], in test [2] and in test [3] were 96%, 85% and 22%, respectively.

For the compound `Cl.OC(CNC1CCCCCC1)c1ccc(Cl)c(Cl)c1` (stereo not given), the Inhibition in test [1] turned out to be 99%; in test [2], 98%; in test [3] it was 0%.

With `Cc1c(C)c2c(c(C)c1O)CC[C@](C)(C(=O)NC1CCC(CN3CCC(c4c[nH]c5ccccc45)CC3)CC1)O2` (stereo not given in full), the Inhibition is 96% and 85% in test [1]; 98% and 48% in test [2]; 24% and 27% in test [3].

Turning to `Cc1ccc(CC(C)NC[C@H](O)c2cccc(Cl)c2)cc1.Cl` (stereo not given in full), the Inhibition in test [1] was found to be 96%; in test [2], 47%; in test [3] it was 15%.

Regarding `S=C(NCC1CCCCC1)NC1CCC(CN2CCC(c3c[nH]c4ccccc34)CC2)CC1` (stereo not given), the figures for the Inhibition in test [1], in test [2] and in test [3] were 88%, 10% and 29%, respectively.

Turning to `Cc1cc(CN2CCN(CCOC(c3ccccc3)c3ccccc3)CC2)ccc1O`, the figures for the Inhibition in test [1], in test [2] and in test [3] were 97%, 96% and 9%, respectively.

Regarding `O=C(/C=C/c1ccc(Cl)c(Cl)c1)N(Cc1ccccc1)C1CCC(CN2CCC(c3c[nH]c4ccccc34)CC2)CC1` (stereo not given), the Inhibition in test [1] came out at 100%; in test [2], 59%; in test [3], 37%.

On to `CCCCCc1cc(O)c2c3c(c(=O)oc2c1)CN(C)CC3`, for which the Inhibition in test [1] is recorded as 100%; in test [2], 99%; in test [3], 4%.

On to `COc1ccc(OC)c(CNCC(O)c2cc(C(F)(F)F)cc(C(F)(F)F)c2)c1` (stereo not given), for which the Inhibition in test [1] is reported as 92%; in test [2] it was 100%; in test [3], 7%.

On to `Cc1c(C)c2c(c(C)c1O)CC[C@@](C)(C(=O)N1CCC(CN3CCC(c4c[nH]c5ccccc45)CC3)CC1)O2`, for which the figures for the Inhibition in test [1], in test [2] and in test [3] were 98%, 90% and 21%, respectively.

With `CCOC(=O)CCCN1C(=O)CN=C(c2ccccc2)c2cc(Cl)ccc21`, the Inhibition is 97% in test [1], 47% in test [2] and 54% in test [3].

Consider `O=C(NC1CCC(CN2CCC(c3c[nH]c4ccccc34)CC2)CC1)NC12CC3CC(CC(C3)C1)C2` (stereo not given), for which the Inhibition in test [1] turned out to be 96%; in test [2] it was 46%; in test [3], 37%.

In the case of `CCCCCCC(C)(C)c1cc(O)c2c(c1)OC(C)(C)c1ccncc1-2.Cl`, the Inhibition in test [1] is 95%; in test [2] it was 99%; in test [3], 4%.
